Data as given in PubChem BioAssay (NCATS).
Where “and” joins values, the source holds several entries; their conditions need not be identical. Identical values can stand only once. Inconclusive results are not listed. Calls of active or inactive are those of the source. The call rests on the fitted dose curve; in most records, active means well fitted inhibition curve with a large enough effect; inconclusive means small, poorly fitted or top-dose-only effect; inactive means flat fitted curve, though single readings scatter.

Assays:
[1] = test system: KB-3-1; assay: Cytotoxic Profiling of Annotated Libraries Using Quantitative High-Throughput Screening (AID 1296008); details: Five cell lines viability, CellTiter-Glo ATP luminescence, 48-72 h; max response: stronger effect = lower value
How it was run: (§1)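 Compounds were pin-transferred onto cells and incubated 48 or 72 hr at 37 degree Celsius, 95% humidity. CellTiter-Glo was added, plates sat 10 min at room temperature, then ATP-coupled luminescence was imaged as the viability read-out.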

[2] = test system: NIH3T3; assay: as above; details: Five cell lines viability, CellTiter-Glo ATP luminescence, 48-72 h; max response: stronger effect = lower value
How it was run: as §1

[3] = test system: HACAT; assay: qHTS assay to identify novel small-molecules to repurpose for Merkel cell carcinoma treatment (AID 1296009); details: MCC and control cell lines, CellTiter-Glo viability, 72 h; at 44.8 µM (top of the series) unless noted
How it was run: (§2)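 qHTS format: cells treated with library compounds in DMSO across 8 (NPC) or 11 (MIPE) concentrations. Readout after 72 hr at 37 degree celsius was CellTiter-Glo luminescence.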

[4] = test system: HEK293T; assay: as above; details: MCC and control cell lines, CellTiter-Glo viability, 72 h; at 44.8 µM (top of the series)
How it was run: as §2

[5] = test system: MCC-13; assay: as above; details: MCC and control cell lines, CellTiter-Glo viability, 72 h; series mostly up to 46 µM
How it was run: as §2

[6] = test system: MCC-26; assay: as above; details: MCC and control cell lines, CellTiter-Glo viability, 72 h; series mostly up to 46 µM
How it was run: as §2

[7] = test system: MKL-1; assay: as above; details: MCC and control cell lines, CellTiter-Glo viability, 72 h; series mostly up to 46 µM
How it was run: as §2

[8] = test system: MKL-2; assay: as above; details: MCC and control cell lines, CellTiter-Glo viability, 72 h; series mostly up to 46 µM
How it was run: as §2

[9] = test system: NIH3T3; assay: as above; details: MCC and control cell lines, CellTiter-Glo viability, 72 h; at 44.8 µM (top of the series) unless noted
How it was run: as §2

[10] = test system: CRL-7250; assay: as above; details: MCC and control cell lines, CellTiter-Glo viability, 72 h; at 44.8 µM (top of the series) unless noted
How it was run: as §2
Further: nearly all actives have a fitted effect of over 60% in size.
On the % scale 0 is the no-effect control and ±100 the full control effect.

COP(=O)(OC)C(O)C(Cl)(Cl)Cl (stereo unspecified)
inactive: max response [1] -12.2% | outcome [2] | outcome [3] | outcome [4] | Potency [5] | Potency [6] | Potency [7] | Potency [8] | outcome [9]

CC(C)=C[C@@H]1[C@@H](C(=O)OCc2coc(Cc3ccccc3)c2)C1(C)C
inactive: max response [1] 6.83% | max response [2] -1.15% | outcome [3] | Potency [5] | Potency [6] | Potency [7] | Potency [8]

C[N+]1(C)[C@@H]2CC[C@H]1CC(OC(=O)C(CO)c1ccccc1)C2 (stereo partly specified)
inactive: max response [1] -14.7% and 4.2% | max response [2] -5.19% | outcome [10] | outcome [4] | Potency [5] | Potency [6] | Potency [7] | Potency [8]

CCOC(=O)NC(O)C(Cl)(Cl)Cl (stereo unspecified)
inactive: max response [1] 11.7% | max response [2] 0.136% | outcome [3] | Potency [5] | Potency [6] | Potency [7] | Potency [8]

CCCC[N+]1(C)[C@@H]2CC(OC(=O)[C@H](CO)c3ccccc3)C[C@H]1[C@@H]1O[C@@H]12 (stereo partly specified)
inactive: max response [1] 6.44% and 1.1% | max response [2] 4.56% and 3.97% | outcome [10] | outcome [3] | outcome [4] | Potency [5] | Potency [6] | Potency [7] | Potency [8]

CCC1(c2cnc[nH]2)Cc2ccccc2C1
inactive: max response [1] -12.7% and -2.33% | outcome [2]

C=CCN1CC[C@]23CCCC[C@H]2[C@H]1Cc1ccc(O)cc13
inactive: max response [1] 20.9% | max response [2] -4.67% | outcome [3] | Potency [5] | Potency [6] | Potency [7] | Potency [8]

c1cc2c(c(N3CCNCC3)c1)OCCO2
inactive: max response [1] -5.14% | max response [2] 1.17% | outcome [3] | Potency [5] | Potency [6] | Potency [7] | Potency [8]
